Experiment [1] can be described thus: Nuclear factor erythroid 2-related factor 2/antioxidant responsive element (Nrf2/ARE) small molecule agonists: qHTS cell viability counter screen in human keratinocytes (AID 1919968; active = well fitted curve in the direction sought with a large enough effect in the repeat runs; an effect the other way counts as inactive or inconclusive; also: nearly all actives have a fitted effect of over 55% in size). In short, it runs like this: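 Cytotoxicity was multiplexed with the Nrf2/ARE luciferase assay in the same wells. Stably transfected HaCaT keratinocytes were treated with test compounds for 23 h at 37 C. Cell viability was then measured by CellTiter-Fluor fluorescence.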

The nature of experiment [2]: Nuclear factor erythroid 2-related factor 2/antioxidant responsive element (Nrf2/ARE) small molecule agonists: luciferase reporter gene qHTS assay in human keratinocytes (AID 1919969; also: nearly all actives have a fitted effect of over 35% in size; also: potency is read from the fitted curve at half-maximal effect). (In a reporter assay the amount or activity of a reporter protein is the signal.)
For experiment [3], the target named is Gonadotropin-releasing hormone receptor (Homo sapiens) (UniProt P30968). As to the kind of experiment: Human gonadotropin-releasing hormone receptor (GnRHR) small molecule agonists, calcium flux assay in GnRHR-HEK293 cells (AID 1920063). Also: nearly all actives have a fitted effect of over 35% in size. Summed up: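 Agonist activity was measured as intracellular calcium flux in HEK293 cells engineered to stably express human GnRHR. After dye loading for 1 hour at 37 C, compounds in DMSO were added and fluorescence was followed for 3 minutes.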
Sequence of Gonadotropin-releasing hormone receptor (Homo sapiens) (P30968 whole entry, looked up): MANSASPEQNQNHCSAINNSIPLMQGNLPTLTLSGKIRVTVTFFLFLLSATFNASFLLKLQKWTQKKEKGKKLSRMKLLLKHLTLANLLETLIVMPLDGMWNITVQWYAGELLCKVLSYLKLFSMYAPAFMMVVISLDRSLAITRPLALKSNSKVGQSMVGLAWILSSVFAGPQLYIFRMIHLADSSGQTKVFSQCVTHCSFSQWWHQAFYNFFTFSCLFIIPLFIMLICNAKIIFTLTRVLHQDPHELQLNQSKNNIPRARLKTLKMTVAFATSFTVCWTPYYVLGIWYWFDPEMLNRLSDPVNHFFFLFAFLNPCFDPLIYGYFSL
In general terms: Calcium flux is commonly read through the fluorescence of an indicator in the cells.

Experiment [4] addresses KiSS-1 receptor (Homo sapiens) (UniProt Q969F8). The experiment in a line: Human kisspeptin (KISS1R) small molecule agonists, calcium flux assay in KISS1R-HEK293 cells (AID 1920064; active = well fitted curve in the direction sought with a large enough effect in the repeat runs; an effect the other way counts as inactive or inconclusive). In short, it runs like this: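 Agonist activity is monitored as intracellular calcium rise in engineered HEK293 cells carrying human KISS1R. Cells are dye-loaded for 1 h at 37 C before compound addition, and fluorescence is recorded for 3 min.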

Experiment [5] is described as follows: G protein-coupled receptor (GPCR) small molecule agonists, calcium flux assay: HEK293 wild type cell line counter screen (AID 1920065). Summed up:
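Seed cells, incubate 18 h (37 C, 5% CO2); add calcium dye, 1 h at 37 C; pin-transfer compounds, ATP control or DMSO; read fluorescence 480/540 nm each second for 3 min.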

Experiment [6] is described as follows: p53 small molecule agonists, cell-based qHTS assay with human liver microsomes: qHTS cell viability counter screen (AID 1963579). Also: nearly all actives have a fitted effect of over 45% in size. Summed up:
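In this multiplexed counter screen, the reporter plates were subsequently treated with CellTiter-Glo so that cell viability, reflected by luminescence, could be recorded for p53RE-bla cells dosed 16 h with compounds under microsomal activation (HLM and NADPH).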
Background: Quantitative high-throughput screening tests each substance at several concentrations.

Experiment [7] in a line: p53 small molecule agonists, cell-based qHTS assay with rat liver microsomes: qHTS cell viability counter screen (AID 1963580). Also: nearly all actives have a fitted effect of over 45% in size. Summed up:
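Luminescent ATP readout (CellTiter-Glo, 30 min at room temperature) reports viability of p53RE-bla HCT-116 cells after 16 h at 37 C with test compounds under metabolic activation by rat liver microsomes and NADPH at 0.5 mg/mL final each.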

Experiment [8] in a line: p53 small molecule agonists, cell-based qHTS assay: qHTS cell viability counter screen (AID 1963581). Also: nearly all actives have a fitted effect of over 45% in size. In short, it runs like this:
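Viability was counter-screened in parallel with the p53 agonist reporter by measuring intracellular ATP luminescence in the same HCT-116 p53RE-bla wells after 16 h compound treatment at 37 C.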

Experiment [9] has as its target 5-hydroxytryptamine receptor 2A (Homo sapiens) (UniProt P28223). The experiment in a line: 5-hydroxytryptamine receptor 2A (HTR2A) small molecule antagonists, cell-based qHTS assay (AID 1963586). Also: nearly all actives have a fitted effect of over 45% in size. In short, it runs like this:
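CHO cells stably expressing human HTR2A were plated for 18 h at 37 C, then loaded with calcium dye for 1 h. Compounds were preincubated 5 min at room temperature before DOI (4 nM solution) was added. Kinetic fluorescence was read for 3 min.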

Experiment [10] shares this target. The experiment in a line: 5-hydroxytryptamine receptor 2A (HTR2A) small molecule agonists, cell-based qHTS assay (AID 1963587). Also: nearly all actives have a fitted effect of over 30% in size. In short, it runs like this: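 HTR2A-CHO cells, plated 18 h at 37 C/5% CO2, dye-loaded 1 h at 37 C; compounds in DMSO added by pin tool (agonist mode). Intracellular calcium flux read as kinetic fluorescence on FDSS over 2 min at 1 s intervals.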

Experiment [11] concerns the target Muscarinic acetylcholine receptor M1 (Homo sapiens) (UniProt P11229). The experiment in a line: Cholinergic receptor muscarinic 1 (CHRM1) small molecule antagonists, cell-based qHTS assay (AID 1963588). Also: nearly all actives have a fitted effect of over 40% in size. Summed up:
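Compounds were tested at 15 concentrations in three independent runs. Dye-loaded CHRM1-CHO cells were exposed 5 min at room temperature before stimulation by acetylcholine added at 50nM. Intracellular calcium was read kinetically on FDSS for 3 min.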

Experiment [12] has the same target. As to the kind of experiment: Cholinergic receptor muscarinic 1 (CHRM1) small molecule agonists, cell-based qHTS assay (AID 1963589). Also: nearly all actives have a fitted effect of over 35% in size. Summed up:
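Cells were plated and incubated 18 h at 37 C/5% CO2, loaded with calcium dye for 1 h at 37 C, then treated with compounds in DMSO. Fluorescence was recorded kinetically at 1 sec intervals.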

A short description of experiment [13]: cAMP Responsive Elements (CRE) small molecule agonists, cell-based qHTS assay (AID 1963590). Summed up: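 Cells carrying a CRE-driven beta-lactamase reporter (HEK 293T) are seeded, incubated overnight (18 h), and treated with test compounds for 3 h at 37 C; reporter activity is then detected with a FRET substrate after 2 h at room temperature.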
Experiment [14] is described as follows: cAMP Responsive Elements (CRE) small molecule antagonists, cell-based qHTS assay (AID 1963591; active = well fitted inhibition curve with a large enough effect in the signal ratio in the repeat runs, not every such curve was filed as active; the % refers to the signal ratio). Summed up: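 Cells (CRE-bla HEK 293T, DMEM with 10% dialyzed FBS and 25 mM HEPES) are seeded and incubated 18 h. Compounds are added with NKH477 agonist at 0.25 uM final for 3 h, then FRET substrate for 2 h.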
Experiment [15] addresses Beta-2 adrenergic receptor (Homo sapiens) (UniProt P07550). As to the kind of experiment: Adrenergic beta2 receptor (ADRB2) small molecule antagonists, cell-based qHTS assay (AID 1963592). Also: series mostly up to about 92 µM; nearly all actives have a fitted effect of over 50% in size. In short, it runs like this: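 Assay format: CHO-ADRB2 cells, 18-20hr seeding at 37C/5% CO2, then compound plus 1nM isoproterenol agonist mix for 0.5hr RT. Homogeneous time-resolved fluorescence cAMP detection after 1hr, expressed as 665/615 nm ratio.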

For experiment [16] the target is unchanged. The experiment in a line: Adrenergic beta2 receptor (ADRB2) small molecule agonists, cell-based qHTS assay (AID 1963593).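 Also: CHO cells stably overexpressing human ADRB2.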 Summed up: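 CHO cells stably over-expressing ADRB2 were plated overnight at 37C, then dosed with compounds plus a stimulation mix containing 100uM IBMX and 25uM Ro-20-1724 for 0.5hr at room temperature. cAMP was measured by HTRF competition, 1hr.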

Experiment [17] concerns the target D(2) dopamine receptor (Homo sapiens) (UniProt P14416). As to the kind of experiment: Dopamine D2 receptor (DRD2) small molecule agonists, cell-based qHTS assay (AID 1963594). Also: nearly all actives have a fitted effect of over 35% in size. In short, it runs like this:
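HEK293 cells stably expressing DRD2 were cultured 24 h at 37 C, then given Ro20-1724 (0.1 mM final) and compounds for 10 min at room temperature. NKH477 (200nM) was then added for 30 min. cAMP was read by HTRF.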

For experiment [18] the target is unchanged. The experiment in a line: Dopamine D2 receptor (DRD2) small molecule antagonists, cell-based qHTS assay (AID 1963595; active = well fitted inhibition curve with a large enough effect in the signal ratio in the repeat runs, with a control signal flat; the % refers to the signal ratio). In short, it runs like this:
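Stable D2 receptor HEK293 line, 24 h after seeding. Compound preincubated 10 min, then quinpirole (12 nM) with forskolin analogue NKH477 (200 nM), 30 min, room temperature. Detection by time-resolved FRET of cAMP.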

Consider seven molecules from PubChem BioAssay (Tox21).

“And” between values parts separate entries of the source, which are not always exact repeats. Identical values can stand only once. Records with an inconclusive call do not appear. Some compounds were tested as several samples or in several runs, with calls that do not always agree. The source made the active and inactive calls. Unless noted, calls follow the shape of the full dose curve.

Sequence of D(2) dopamine receptor (Homo sapiens) (P14416 whole entry, looked up): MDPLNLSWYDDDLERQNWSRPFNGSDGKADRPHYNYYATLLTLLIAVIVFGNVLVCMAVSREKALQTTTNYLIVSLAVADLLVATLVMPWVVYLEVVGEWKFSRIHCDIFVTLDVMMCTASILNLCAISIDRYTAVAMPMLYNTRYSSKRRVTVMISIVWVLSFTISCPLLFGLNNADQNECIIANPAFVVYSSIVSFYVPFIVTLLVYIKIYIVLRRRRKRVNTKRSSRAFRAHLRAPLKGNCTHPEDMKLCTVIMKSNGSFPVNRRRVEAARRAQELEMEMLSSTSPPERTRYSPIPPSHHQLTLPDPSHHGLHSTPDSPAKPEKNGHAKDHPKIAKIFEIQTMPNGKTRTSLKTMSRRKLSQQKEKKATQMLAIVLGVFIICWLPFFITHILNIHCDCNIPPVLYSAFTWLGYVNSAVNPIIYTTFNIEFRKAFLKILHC
Sequence of Beta-2 adrenergic receptor (Homo sapiens) (P07550 whole entry, looked up): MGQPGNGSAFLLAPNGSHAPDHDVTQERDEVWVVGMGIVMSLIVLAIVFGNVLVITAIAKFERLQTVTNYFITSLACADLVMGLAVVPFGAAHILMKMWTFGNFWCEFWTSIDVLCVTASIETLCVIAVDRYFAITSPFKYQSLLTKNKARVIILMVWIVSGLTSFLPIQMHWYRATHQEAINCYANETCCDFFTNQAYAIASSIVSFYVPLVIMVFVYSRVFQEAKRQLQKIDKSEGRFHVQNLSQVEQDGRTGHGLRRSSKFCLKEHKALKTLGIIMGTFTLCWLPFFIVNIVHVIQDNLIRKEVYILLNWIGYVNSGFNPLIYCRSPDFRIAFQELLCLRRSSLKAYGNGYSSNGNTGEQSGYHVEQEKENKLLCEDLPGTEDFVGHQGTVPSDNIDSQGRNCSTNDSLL
Sequence of Muscarinic acetylcholine receptor M1 (Homo sapiens) (P11229 whole entry, looked up): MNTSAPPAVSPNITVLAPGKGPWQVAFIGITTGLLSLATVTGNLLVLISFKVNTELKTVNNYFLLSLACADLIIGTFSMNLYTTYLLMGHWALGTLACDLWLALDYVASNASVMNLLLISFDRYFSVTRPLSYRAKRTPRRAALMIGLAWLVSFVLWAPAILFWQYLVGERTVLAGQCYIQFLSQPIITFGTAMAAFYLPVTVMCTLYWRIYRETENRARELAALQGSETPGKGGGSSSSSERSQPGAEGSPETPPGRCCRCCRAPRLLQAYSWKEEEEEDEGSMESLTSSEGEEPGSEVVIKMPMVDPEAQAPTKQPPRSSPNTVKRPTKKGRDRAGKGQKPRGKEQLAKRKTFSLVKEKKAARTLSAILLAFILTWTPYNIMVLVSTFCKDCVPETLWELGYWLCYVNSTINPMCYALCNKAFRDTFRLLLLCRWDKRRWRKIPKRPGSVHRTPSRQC
Sequence of 5-hydroxytryptamine receptor 2A (Homo sapiens) (P28223 whole entry, looked up): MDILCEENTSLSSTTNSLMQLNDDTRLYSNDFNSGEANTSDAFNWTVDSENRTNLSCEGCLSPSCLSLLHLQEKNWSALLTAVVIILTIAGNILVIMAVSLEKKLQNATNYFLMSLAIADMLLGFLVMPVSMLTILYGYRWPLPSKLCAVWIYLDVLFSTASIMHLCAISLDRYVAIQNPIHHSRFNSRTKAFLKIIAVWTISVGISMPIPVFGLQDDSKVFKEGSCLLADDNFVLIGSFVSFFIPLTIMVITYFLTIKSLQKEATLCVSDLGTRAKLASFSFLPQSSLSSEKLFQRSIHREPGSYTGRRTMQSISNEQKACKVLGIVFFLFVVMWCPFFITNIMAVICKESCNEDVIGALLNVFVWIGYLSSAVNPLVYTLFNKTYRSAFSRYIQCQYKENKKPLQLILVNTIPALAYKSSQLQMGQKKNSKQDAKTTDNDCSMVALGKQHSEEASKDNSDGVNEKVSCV
Sequence of KiSS-1 receptor (Homo sapiens) (Q969F8 whole entry, looked up): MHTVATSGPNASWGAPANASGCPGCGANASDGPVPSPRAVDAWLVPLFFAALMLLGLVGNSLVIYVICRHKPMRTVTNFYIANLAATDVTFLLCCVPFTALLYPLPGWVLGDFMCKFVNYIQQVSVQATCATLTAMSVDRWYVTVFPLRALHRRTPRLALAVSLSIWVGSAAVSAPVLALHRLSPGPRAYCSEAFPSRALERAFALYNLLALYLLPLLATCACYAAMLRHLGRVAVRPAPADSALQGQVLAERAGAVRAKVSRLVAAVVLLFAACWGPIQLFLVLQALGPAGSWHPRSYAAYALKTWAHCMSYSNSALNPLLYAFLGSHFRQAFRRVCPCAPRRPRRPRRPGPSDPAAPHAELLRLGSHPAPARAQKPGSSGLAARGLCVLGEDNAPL

`Nc1ccc(N)cc1`: the Potency entry in experiment [1], in experiment [3], in [4], in experiment [5], in experiment [6] and in [7] was “inactive” in each case. Also, the Potency result in [8], in experiment [9], in [10], in [11], in [12] and in experiment [13] was “inactive” in each case. For the same molecule, the Potency result in experiment [14], in experiment [15], in [16], in [17] and in experiment [18] was “inactive” each time. Also, in experiment [2], the Potency is 61.1 µM (active) and 18.8 µM (active) and inactive.

Take `Cc1cc(C)cc(C)c1`: the Potency result in experiment [1], in experiment [2], in [3], in experiment [4], in experiment [5] and in [6] was “inactive” in each case. Besides, the Potency entry in [7], in experiment [8], in experiment [9], in experiment [10], in [11] and in experiment [12] was “inactive” each time. The Potency entry in experiment [13], in [14], in experiment [15], in [17] and in experiment [18] was “inactive” each time.

Turning to `CC1C=[C-]C=C1.[C-]#[O+].[C-]#[O+].[C-]#[O+].[Mn]`, the Potency entry in experiment [1], in experiment [2], in experiment [3], in [4], in experiment [5] and in [6] was “inactive” each time. Moreover, the Potency result in experiment [7], in experiment [8], in experiment [9], in experiment [10], in experiment [11] and in [12] was “inactive” in each case. Moreover, the Potency result in experiment [13], in experiment [14], in [15], in experiment [16], in experiment [17] and in experiment [18] was “inactive” in each case.

Take `CN1C(=O)CCS(=O)(=O)C1c1ccc(Cl)cc1` (configuration not stated): the Potency result in experiment [1], in experiment [2], in experiment [3], in experiment [4], in experiment [5] and in experiment [6] was “inactive” each time. Moreover, the Potency result in experiment [7], in experiment [8], in experiment [9], in experiment [10], in experiment [11] and in experiment [12] was “inactive” throughout. Moreover, the Potency result in experiment [13], in [14], in experiment [15], in [16] and in [18] was “inactive” each time.

As for `O=C(O)C(Cl)Cl`, the Potency entry in [1], in [2], in experiment [3], in [4], in experiment [5] and in experiment [6] was “inactive” throughout. In addition, the Potency entry in experiment [7], in experiment [8], in experiment [9], in experiment [10], in experiment [11] and in experiment [12] was “inactive” in each case. Further, the Potency result in experiment [13], in [14], in [15], in experiment [16], in [17] and in experiment [18] was “inactive” throughout.

For the molecule `O=[N+]([O-])/N=C1\NCCN1Cc1ccc(Cl)nc1`, the Potency result in [1], in experiment [2], in [3], in [4], in experiment [5] and in [6] was “inactive” throughout. In addition, the Potency entry in experiment [7], in [8], in experiment [9], in experiment [11], in experiment [12] and in [13] was “inactive” each time. Moreover, the Potency entry in experiment [14], in experiment [15], in experiment [16], in [17] and in experiment [18] was “inactive” in each case.

Consider `CCCCCCCCCCCCCCCCCC(=O)O`, for which the Potency entry in [1], in [3], in [4], in experiment [5], in [6] and in experiment [7] was “inactive” throughout. Also, the Potency entry in [8], in experiment [9], in experiment [10], in [11], in [13] and in experiment [14] was “inactive” in each case. In addition, the Potency entry in [15], in [16], in experiment [17] and in [18] was “inactive” each time. Moreover, in [2], the Potency is 48.2 µM (active) and inactive.
